From PubChem BioAssay
PPARg SRC1 recr: PPARgamma agonists recruiting SRC-1 coactivator, primary screen, biochemical; Peroxisome proliferator-activated receptor gamma (Homo sapiens), P37231; PPARgamma-SRC-1 coactivator recruitment biochemical assay; activation, % at 8 µM; 200,000 compounds, 0.41% hits; AID 631, 2007; in the data active = activation above about 19%;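 also: 0% = DMSO and 100% = reference agonist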
SRC1 TRFRET art: TR-FRET detection interference compounds, primary screen, artefact control for PPARgamma SRC-1 recruitment agonists, biochemical, TR-FRET emission ratio; 99,000 compounds, 0.34% hits; TR-FRET ratio at 8 µM; AID 1051, 2008; TR-FRET detection artefact counter-screen; stronger effect = higher value; in the data active = TR-FRET ratio above about 2300
PPARg SRC-2 ag: agonists of PPARg-SRC-2 recruitment, primary screen, biochemical, HTS; Peroxisome proliferator-activated receptor gamma (Homo sapiens), P37231; PPARgamma LBD-SRC-2 recruitment; activation, % at 8 µM; 200,000 compounds, 0.34% hits; AID 1032, 2008; in the data active = activation above about 22%;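 also: 0% = vehicle and 100% = reference agonist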
SRC3 TRFRET art: TR-FRET detection interference compounds, artefact control for PPARgamma SRC-3 recruitment agonists, biochemical, TR-FRET ratio | TR-FRET artefact counter-screen, PPARgamma/SRC-3 format; stronger effect = higher value | TR-FRET ratio at 8 µM | 99,000 compounds, 0.39% hits | AID 1048, 2008
PPARg SRC-3 ag: PPARgamma agonists recruiting SRC-3 coactivator, primary screen, biochemical; biochemical PPARgamma/SRC-3 coactivator recruitment assay; 200,000 compounds, 0.26% hits; Peroxisome proliferator-activated receptor gamma (Homo sapiens), P37231; activation, % at 8 µM; in the data active = activation above about 23%;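 also: 0% = DMSO and 100% = reference agonist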
SRC2 TRFRET art: TR-FRET signal artefacts, primary screen, artefact control for PPARgamma SRC-2 agonist project, biochemical | 200,000 compounds, 0.4% hits | TR-FRET ratio at 8 µM | TR-FRET artefact counter-screen; stronger effect = higher value
PPARg SRC2 conf: agonists of PPARgamma SRC-2 coactivator recruitment, confirmation, biochemical, HTS; shares compounds with PPARg SRC-3 ag; biochemical SRC-2 recruitment by PPARgamma; activation, % at 8 µM; 790 compounds, 52% hits; AID 1297, 2008; in the data active = activation above about 22%;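 also: 0% = vehicle alone and 100% = reference agonist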
PPARg SRC1 ag: PPARgamma agonists recruiting SRC-1 coactivator, confirmation, biochemical; shares compounds with PPARg SRC-3 ag; PPARgamma–SRC-1 coactivator recruitment biochemical assay; activation, % at 8 µM; 790 compounds, 43% hits; in the data active = activation above about 20%;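 also: 0% = vehicle wells and 100% = reference agonist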
PPARg SRC3 conf: PPARgamma-driven SRC-3 coactivator recruitment agonists, confirmation, biochemical | shares compounds with PPARg SRC-3 ag | biochemical PPARgamma-SRC-3 coactivator recruitment, agonist mode | activation, % at 8 µM | 790 compounds, 29% hits | AID 1301, 2008; in the data active = activation above about 24%;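 also: 0% = vehicle wells and 100% = reference agonist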
* = called active by the depositor. Hits are enriched below; roughly 0.84% of the tested compounds scored in any of these assays. Rule as the data show it, unless noted: active = TR-FRET ratio above about 2000; inactive = the rest.

O=C(COC(=O)c1cccc(S(=O)(=O)N2CCOCC2)c1)Nc1nc(-c2ccccc2Cl)cs1 was read as PPARg SRC1 recr 8.9, PPARg SRC-2 ag 1.6, PPARg SRC-3 ag 2.8 and SRC2 TRFRET art 1499.
Screening CCn1c(C)nc2cc(S(=O)(=O)N3CCCC3)ccc21 returned PPARg SRC1 recr 1.1, PPARg SRC-2 ag 24.1*, PPARg SRC-3 ag -10.4, SRC2 TRFRET art 1843, PPARg SRC2 conf -2.1, PPARg SRC1 ag 1.7 and PPARg SRC3 conf 2.3.
For CCOc1ccccc1NC(=O)CSc1ncnc2c1oc1ccccc12 the results were PPARg SRC1 recr 10.9, PPARg SRC-2 ag 6.5, PPARg SRC-3 ag -0.1 and SRC2 TRFRET art 1627.
For COc1cc(-c2nc3ccccc3s2)ccc1O the results were PPARg SRC1 recr 23.4*, PPARg SRC-2 ag 30.3*, PPARg SRC-3 ag 30.7*, SRC2 TRFRET art 2089*, PPARg SRC2 conf 30.5*, PPARg SRC1 ag 32.7* and PPARg SRC3 conf 22.6.
CCC(OC(=O)c1cc2sccc2n1C)C(=O)NCc1ccco1 (stereo not drawn) was read as PPARg SRC1 recr 31.4*, PPARg SRC-2 ag 9.9, PPARg SRC-3 ag 14.2, SRC2 TRFRET art 1504, PPARg SRC2 conf 16.1, PPARg SRC1 ag 24.9* and PPARg SRC3 conf 26.4*.
`O=C(C1=C(O)C(=O)N(c2ccccc2)C1c1ccc([N+](=O)[O-])cc1)c1cccs1` (stereo not drawn) gave PPARg SRC1 recr 6.1, SRC1 TRFRET art 2021, PPARg SRC-2 ag 8.4, SRC3 TRFRET art 1429, PPARg SRC-3 ag 7.1 and SRC2 TRFRET art 1661.
For Cc1nn(C)c(C)c1S(=O)(=O)N(CC(=O)N1CCc2ccccc2C1)c1ccc(C(C)C)cc1 the results were PPARg SRC1 recr 8.9, PPARg SRC-2 ag 1.0, PPARg SRC-3 ag -4.8 and SRC2 TRFRET art 1650.
`Oc1c(Br)cc(C=Nc2ccc3nc(-c4ccccc4)[nH]c3c2)c(O)c1Br` gave PPARg SRC1 recr 21.6*, SRC1 TRFRET art 1998, PPARg SRC-2 ag 12.2, SRC3 TRFRET art 1961, PPARg SRC-3 ag 12.2, SRC2 TRFRET art 1907, PPARg SRC2 conf 15.4, PPARg SRC1 ag 14.6 and PPARg SRC3 conf 8.7.
CCC(C)Nc1nnnc2c1sc1nc3c(cc12)COC(C)(C)C3 (stereo not drawn) was read as PPARg SRC1 recr -1.7, SRC1 TRFRET art 1599, PPARg SRC-2 ag -5.4, SRC3 TRFRET art 1332, PPARg SRC-3 ag -2.2 and SRC2 TRFRET art 1469.
COc1c(F)c(F)c(C(=O)Nc2ccc3oc(-c4ccncc4)nc3c2)c(F)c1F was read as PPARg SRC1 recr 82.4*, PPARg SRC-2 ag 3.4, PPARg SRC-3 ag 74.4*, SRC2 TRFRET art 1606, PPARg SRC2 conf 71.2*, PPARg SRC1 ag 66.1* and PPARg SRC3 conf 48.6*.
S=C(NCc1ccc2c(c1)OCO2)Nc1ccc2nsnc2c1 was read as PPARg SRC1 recr 61.4*, SRC1 TRFRET art 3812*, PPARg SRC-2 ag 90.9*, SRC3 TRFRET art 3652*, PPARg SRC-3 ag 56.4*, SRC2 TRFRET art 2840*, PPARg SRC2 conf 22.6*, PPARg SRC1 ag 28.0* and PPARg SRC3 conf 14.1.
`CCOc1ccc(CN2CCN(Cc3nc(C(C)C)cs3)CC2CCO)cc1` (stereo not drawn) gave PPARg SRC1 recr 9.9, SRC1 TRFRET art 1690, PPARg SRC-2 ag -3.3, SRC3 TRFRET art 1754, PPARg SRC-3 ag 3.5 and SRC2 TRFRET art 1498.
